Results: ChEMBL document CHEMBL3988442, “University of Dundee, Small-Polar-MMV Screening Library” (2021)
The whole screen tested about 48,000 compounds, of which about 13,000 (27%) showed an effect of 50% or more. Some of the results follow.

System: Wolbachia pipientis
Test: Anti-Wolbachia Cell-Based Screen
Format: functional
Parameters: scale not given: in the data most compounds retested in dose-response had high values
Conditions: 5 µM

First: Cc1cc(C(=O)NCC(=O)NC(c2ncccc2C)C(C)C)c(C)o1 (configuration not stated)
Second: Cc1cc(OCC(=O)NS(=O)(=O)c2c(C)noc2C)ccc1Cl
The “Percent Effect” value of the first is lower: -6.286% for the first, -5.411% for the second.

Compared with `CC(C)NC(=O)c1cnc(Sc2nccn2C)c(Cl)c1`, `Cc1cc(=O)n2nc(Oc3ccc(Cl)c(C)c3)sc2n1` is higher in “Percent Effect” value: 7.154% for the first, 81.92% for the second.

Going from `CCCSc1nc(O)c(CC)c(=O)n1-c1ccccc1` to `Cc1cccc2c1nc(COCC(=O)O)n2-c1ccc(N)nc1`, the “Percent Effect” value falls from -0.2298% to -5.94%.

Going from `Cc1ncc(COc2cccc3c2NC(=O)CO3)s1` to `Cc1cc(=O)n2nc(Oc3ccc(C#N)cc3Cl)sc2n1`, the “Percent Effect” value rises from -10.58% to 80.29%.

Going from `Cc1cc(C(=O)N2CCOC[C@H](Oc3cccnc3)C2)c(C(F)(F)F)o1` to `O=C(O)C(F)(F)F.O=C(O)C(F)(F)F.O=C(c1ccc(F)cc1)N1CCN2C[C@H](Oc3cccnc3)C[C@H]2C1`, the “Percent Effect” value falls from 3.665% to -2.866%.

Going from `O=C([C@@H]1CCO[C@@H]2CCN(Cc3cccnc3)C[C@H]21)N1CCCCO1` to `Cl.Cl.O=C(NCc1cncc2c1CCN(Cc1ccoc1)C2)C1CC1`, the “Percent Effect” value falls from 13.27% to -1.129%.

First: CC(C)=CCN(C)C1CCCN(Cc2noc(C)n2)C1 (configuration not stated)
Second: CN(CCC#N)C(=O)CN1CCCN(Cc2noc(C3CC3)n2)CC1
The “Percent Effect” value of the first is higher: 0.8027% for the first, -26.77% for the second.

First: CO[C@@H]1CN(c2ccccc2)S(=O)(=O)[C@@]12CCN(Cc1cncs1)C2
Second: CO[C@@H]1CN(c2ccccc2)S(=O)(=O)[C@@]12CCN(Cc1ccccc1)C2
The “Percent Effect” value of the first is lower: 104.5% for the first, 116.8% for the second.

First: COCC1CC2(CCN(CC3CC3)CC2)CN1c1ncccn1.O=C(O)C(F)(F)F.O=C(O)C(F)(F)F (configuration not stated)
Second: CN1CC(=O)N(c2ccccc2)CC12CCN(CC1CC1)C2.O=C(O)C(F)(F)F.O=C(O)C(F)(F)F (configuration not stated)
The “Percent Effect” value of the first is higher: 9.926% for the first, -12.9% for the second.

Compared with `CO[C@@H]1CN(c2ccccc2)S(=O)(=O)[C@@]12CCN(CC1CC1)C2`, `CO[C@H]1CN(c2ccccc2)S(=O)(=O)[C@@]12CCN(Cc1ccccc1)C2` is higher in “Percent Effect” value: 88.1% for the first, 88.28% for the second.

Going from `O=C1C[C@@H]2CCN(Cc3ccccc3)C[C@@H]2CCN1c1ccccc1` to `O=C(CCn1ccccc1=O)N1CCN(Cc2cccc(Cl)c2)CC1`, the “Percent Effect” value falls from 1.893% to -6.995%.

Compared with `COc1cc(C2CC(=O)c3c(O)cc(O)cc3O2)ccc1O` (configuration not stated), `COc1ccccc1Cc1cc(O)nc(NC(C)CN(C)C)n1` (configuration not stated) is higher in “Percent Effect” value: 4.847% for the first, 91.33% for the second.

First: COc1ccc(-c2noc(Cn3cc(C)cn3)n2)c(OC)c1OC
Second: O=C1CCCN1Cc1nc(-c2ccsc2)no1
The “Percent Effect” value of the first is lower: -1.893% for the first, -0.6709% for the second.

First: COc1ccccc1CN(Cc1cccs1)S(=O)(=O)N(C)C(C)C
Second: COc1ccccc1CCNC(=O)N(C)C(C)CS(C)(=O)=O (configuration not stated)
The “Percent Effect” value of the first is higher: -8.287% for the first, -10.73% for the second.

Going from `Cc1ncc2c(n1)CCN(Cc1ncc(C(C)(C)C)o1)C2` to `CC(c1ncc(C(C)(C)C)o1)N1CCN(Cc2ccncc2)CC1` (configuration not stated), the “Percent Effect” value falls from 1.311% to -8.967%.

Compared with `CCC(=O)NC(c1ccc(C)cc1)c1cccc(S(C)(=O)=O)c1` (configuration not stated), `CCNC(=O)NC(c1ccc(C)cc1)c1cccc(S(C)(=O)=O)c1` (configuration not stated) is higher in “Percent Effect” value: 96.25% for the first, 96.65% for the second.

First: Cc1ccc(C(NC(=O)[C@H]2CC[C@@H](O)CC2)c2cccnc2)cc1C (some centres not stated)
Second: Cc1ccc(C(NC(=O)C2CC2)c2cccc(S(C)(=O)=O)c2)cc1 (configuration not stated)
The “Percent Effect” value of the first is lower: -7.536% for the first, 85.76% for the second.

Compared with `Cc1ccc(C(N)c2cccc(S(C)(=O)=O)c2)cc1` (configuration not stated), `COc1ccc(C(N)c2cccc(S(C)(=O)=O)c2)cc1` (configuration not stated) is higher in “Percent Effect” value: 1.85% for the first, 4.589% for the second.

Compared with `CC(CO)NS(=O)(=O)c1cccc(C(C)C)c1` (configuration not stated), `CC(CCc1ccccc1F)C(=O)NS(=O)(=O)N(C)C(C)C` (configuration not stated) is higher in “Percent Effect” value: -1.865% for the first, -0.5241% for the second.

First: CS(=O)(=O)c1cccc(S(=O)(=O)NC(=O)CC2CCCC2)c1
Second: CS(=O)(=O)c1cccc(C(N)c2ccc(F)c(F)c2)c1.Cl (configuration not stated)
The “Percent Effect” value of the first is lower: -23.12% for the first, -2.394% for the second.

Going from `COc1ccc(N2CCN(C(=O)CCn3nnnc3C)CC2(C)C)cc1` to `COc1ccccc1N1CCN(C(=O)Cn2nccc2C)CC1(C)C`, the “Percent Effect” value falls from 5.117% to 4.467%.

Compared with `CN(Cc1ccco1)Cc1cncc2c1CCN(Cc1ccoc1)C2.Cl.Cl.Cl`, `CN(Cc1cccnc1)Cc1cncc2c1CCN(Cc1ccoc1)C2.Cl.Cl.Cl` is higher in “Percent Effect” value: 96.91% for the first, 98.31% for the second.

Going from `CN(Cc1cccnc1)CC1CNCc2nccn2C1` (configuration not stated) to `CN(Cc1cccnc1)Cc1cncc2c1CCN(c1ccccn1)C2.Cl.Cl.Cl`, the “Percent Effect” value rises from -0.6774% to 98.43%.

Going from `Cl.Cl.c1cnc(NCc2cncc3c2CCN(Cc2ccoc2)C3)nc1` to `CC(C)CN1CCc2c(CN(C)Cc3ccco3)cncc2C1.Cl.Cl.Cl`, the “Percent Effect” value rises from 0.8556% to 112.5%.

Going from `CN(Cc1cn2c(n1)CN(C(=O)N(C)C)CC2)Cc1ccco1` to `CCS(=O)(=O)N1CCn2cc(CN(C)Cc3ccco3)nc2C1`, the “Percent Effect” value falls from 3.747% to -9.31%.

Compared with `CC(C)C(=O)N1CCc2c(CN(C)Cc3ccco3)cncc2C1.Cl.Cl`, `CN(Cc1ccco1)Cc1cncc2c1CCN(S(C)(=O)=O)C2.Cl.Cl` is higher in “Percent Effect” value: 107% for the first, 114% for the second.

First: CC(C)N(C)Cc1cncc2c1CCN(C(=O)c1cccc(C#N)c1)C2.Cl.Cl
Second: CCS(=O)(=O)N1CCc2c(CN(C)Cc3ccco3)cncc2C1.Cl.Cl
The “Percent Effect” value of the first is lower: -11.44% for the first, 0.2646% for the second.

Going from `COC(=O)c1ccc(CN(C(C)C)C(C)C)o1.Cl` to `COc1ccccc1CC(C)(C)NC(=O)CN(C)C(C)C`, the “Percent Effect” value rises from -10.72% to 3.69%.

Compared with `CCn1ccnc1CN1CCN(CC(=O)NC(C)(C#N)C2CC2)CC1` (configuration not stated), `CC(C)OCC(=O)N1CCCN(Cc2ccc(C#N)cc2)CC1` is higher in “Percent Effect” value: -16.24% for the first, -9.345% for the second.

Compared with `COCCN1C[C@@H]2CN(S(=O)(=O)c3cccs3)C[C@@H]2C1=O`, `O=C1CCCN1CCc1nc(-c2ccsc2)no1` is higher in “Percent Effect” value: -21.25% for the first, 3.312% for the second.

First: O=C(Nc1ccc2scnc2c1)N1CCN([C@H]2CCCC[C@@H]2O)CC1
Second: CN(C)C(=O)c1cccc(NC(=O)N2CCCC(C(F)(F)F)C2)c1 (configuration not stated)
The “Percent Effect” value of the first is lower: -4.588% for the first, 13.97% for the second.

Going from `CN(C)C1CCCN(C(=O)NCCC(C)(C)C)C1` (configuration not stated) to `CN(CC(F)(F)F)C(=O)CNC(=O)N1CCCC(N(C)C)C1` (configuration not stated), the “Percent Effect” value rises from -10.25% to 95.13%.

Compared with `CN(CC(F)(F)F)C(=O)CNC(=O)N1CCCC(C(F)(F)F)C1` (configuration not stated), `O=C(NCCNc1ncccn1)N1CCCC(C(F)(F)F)C1` (configuration not stated) is lower in “Percent Effect” value: 92.98% for the first, -15.03% for the second.

Going from `CN(C)C1CCCN(C(=O)NCCC(=O)N2CCCCCC2)C1` (configuration not stated) to `CC(=O)N1CCN(C(=O)C2SCCc3sccc32)CC1` (configuration not stated), the “Percent Effect” value falls from 0.3491% to -2.542%.

Compared with `Cc1nnc(C(C)N2CCN(Cc3ccc4c(c3)OCO4)CC2)o1` (configuration not stated), `Cc1nnc(C(C)N2CCN(Cc3ccc(C#N)cc3)CC2)o1` (configuration not stated) is lower in “Percent Effect” value: 12.94% for the first, 2.063% for the second.

Compared with `Cc1nnc(C(C)N2CCN(Cc3ccc(C(F)(F)F)cc3)CC2)o1` (configuration not stated), `Cc1nnc(C(C)N2CCCN(Cc3ccc(F)cc3)CC2)o1` (configuration not stated) is lower in “Percent Effect” value: 124.3% for the first, 92.55% for the second.

Going from `Cc1nnc(C(C)N2CCCN(Cc3noc(C4CC4)n3)CC2)o1` (configuration not stated) to `Cc1nnc(C(C)N2CCCN(Cc3ccc(C#N)cc3)CC2)o1` (configuration not stated), the “Percent Effect” value rises from 5.084% to 105.5%.

Compared with `COc1cnc(N2CCCN(Cc3ccc(F)cc3)CC2)nc1`, `Cc1cccc(OC2CCN(c3ncc(C#N)cc3Cl)CC2)n1` is lower in “Percent Effect” value: 0.06599% for the first, -14.79% for the second.

First: O=c1[nH]nc(-c2cccs2)c2sc(N3CCOCC3)nc12
Second: c1ccc(C(CNc2ncccn2)N2CCOCC2)nc1 (configuration not stated)
The “Percent Effect” value of the first is lower: -14.46% for the first, -6.458% for the second.

Compared with `CC(CN(C)C)Nc1nc(O)cc(Cc2ccccc2F)n1` (configuration not stated), `CC(CC#N)N(C)Cc1ccccc1F` (configuration not stated) is lower in “Percent Effect” value: 94.63% for the first, 11.31% for the second.

First: O=C(CCc1nc(Cl)n[nH]1)N1CCC2(CCCNC2=O)C1 (configuration not stated)
Second: O=C1CCCCCN1CCc1nc(-c2cccnn2)no1
The “Percent Effect” value of the first is lower: 7.017% for the first, 101.6% for the second.

First: CCCN1CCC(N(C)C(=O)c2cc(C)nc3cc(F)ccc23)CC1
Second: Cc1cc(C(=O)N(C)C2CCS(=O)(=O)C2)c2ccc(F)cc2n1 (configuration not stated)
The “Percent Effect” value of the first is higher: 11.04% for the first, -24.13% for the second.

Compared with `CN1CCC(N(C)C(=O)c2cnn(-c3ccccc3Br)c2N)CC1`, `CN1CCC(N(C)C(=O)c2cnn(-c3cc(F)ccc3F)c2N)CC1` is higher in “Percent Effect” value: 112.2% for the first, 123.1% for the second.

Compared with `CCCC(C)C(=O)N1CCC(c2cc(N3CCOCC3)nc(C)n2)CC1` (configuration not stated), `CCC(=O)N1CCCC(c2nc(-c3cccnn3)no2)C1` (configuration not stated) is lower in “Percent Effect” value: 8.426% for the first, -10.18% for the second.

First: Cn1c(CCNc2nccnc2C#N)nc2cc(Cl)ccc21
Second: Cc1nccc(CNC(=O)NCCOc2ccc(F)c(F)c2)n1
The “Percent Effect” value of the first is higher: -1.88% for the first, -14.18% for the second.

First: Cc1cc(=O)n2nc(Oc3cc(Cl)cc(Cl)c3)sc2n1
Second: Cc1cc(=O)n2nc(Oc3ccc(F)c(F)c3)sc2n1
The “Percent Effect” value of the first is higher: 108.5% for the first, 78.71% for the second.

Going from `CN(C)S(=O)(=O)NCc1cccnc1Oc1ccc(F)c(F)c1` to `CN(C)c1cccc(CNC(=O)Nc2cc(C#N)ccc2Cl)n1`, the “Percent Effect” value rises from -7.83% to 19.69%.

Going from `CS(=O)(=O)NC[C@H]1Cn2c(-c3ccc(Cl)cc3)cnc2CO1` to `CCc1nnc2n1CCN(C(=O)c1ccc(-c3ccco3)nc1C)C2`, the “Percent Effect” value rises from -25.96% to -7.114%.

Going from `Cc1nnc(NC(=O)CN2CCCC(Cn3cncn3)C2)s1` (configuration not stated) to `NC(=O)N1CCCC(c2nc(-c3cccnn3)no2)C1` (configuration not stated), the “Percent Effect” value falls from -2.603% to -17.63%.

Compared with `c1cnnc(-c2noc(CCN3CCCO3)n2)c1`, `O=C1CCCCN1CCc1nc(-c2cccnn2)no1` is higher in “Percent Effect” value: 93.6% for the first, 94.65% for the second.

Going from `c1cnnc(-c2noc(COCC3CCCO3)n2)c1` (configuration not stated) to `c1ccc(-c2noc(CNC3CCCN(c4cccnn4)C3)n2)nc1` (configuration not stated), the “Percent Effect” value rises from -7.3% to 15.74%.
